# Measurements as given in PubChem BioAssay.
# The source made the active and inactive calls.
# Tests used:
# Albumin (Bos taurus) = Albumin (Bos taurus) (UniProt P02769); assay: bovine serum albumin binders on microarray, profiling panel, artefact control for SMM control protein annotation, biochemical, small-molecule microarray, Alexa647 label, 635/667 nm fluorescence (AID 1118); settings: BSA-A647 binding, fluorescence 635 nm, higher = more signal;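 also: score merges 667 nm emission intensity and signal-to-noise per printed compound spot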
# Sequence of Albumin (Bos taurus) (P02769 whole entry, looked up): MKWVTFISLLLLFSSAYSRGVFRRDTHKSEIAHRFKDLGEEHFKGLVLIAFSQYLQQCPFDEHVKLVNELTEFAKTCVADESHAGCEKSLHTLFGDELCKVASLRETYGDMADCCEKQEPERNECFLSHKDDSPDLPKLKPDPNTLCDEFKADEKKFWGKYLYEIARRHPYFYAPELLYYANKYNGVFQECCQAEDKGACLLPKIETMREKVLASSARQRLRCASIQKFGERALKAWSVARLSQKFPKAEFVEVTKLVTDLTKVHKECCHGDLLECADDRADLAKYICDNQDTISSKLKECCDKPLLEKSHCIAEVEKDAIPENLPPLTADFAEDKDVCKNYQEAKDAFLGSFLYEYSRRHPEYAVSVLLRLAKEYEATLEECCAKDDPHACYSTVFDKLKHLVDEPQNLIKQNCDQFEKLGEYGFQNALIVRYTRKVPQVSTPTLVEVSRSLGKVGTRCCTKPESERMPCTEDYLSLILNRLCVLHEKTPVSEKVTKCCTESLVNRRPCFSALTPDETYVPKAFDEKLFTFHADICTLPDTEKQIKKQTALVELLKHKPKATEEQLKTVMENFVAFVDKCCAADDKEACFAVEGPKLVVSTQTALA
# [1] = small-molecule microarray binders of probe aXIP, primary screen, biochemical, NeuroSMM set, 635/667 nm fluorescence (AID 1119); settings: higher = more signal, called active from +8 up or from −8 down;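 also: probe is the protein aXip251-270 applied at 1 µg/mL to compound-printed slides; binding of probe to printed compounds measured as 667 nm fluorescence plus signal to noise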
# [2] = small-molecule binders of probe aNOTCH3, primary screen, biochemical, small-molecule microarray, 635/667 nm fluorescence (AID 1120); settings: higher = more signal;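 also: probe is a biotin-tagged antibody raised against NOTCH3 rather than NOTCH3 protein; score merges spot fluorescence near 667 nm with spot signal to noise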
# [3] = small-molecule binders of probe aNOTCH2, primary screen, biochemical, small-molecule microarray, 635/667 nm fluorescence (AID 1121); settings: higher = more signal;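 also: score merges feature fluorescence read at 667 nm with its signal to noise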
# [4] = molecular target: Carbonic anhydrase 2 (Homo sapiens) (UniProt P00918); assay: CAII small-molecule binders, profiling panel, biochemical, small-molecule microarray, Alexa647-labelled CAII (AID 1122); settings: CAII-A647 binding fluorescence, higher = more signal
# [5] = COS7 lysate on small-molecule microarray, probe aHis, 635 nm (AID 1123); settings: COS7 cell lysate, fluorescence, higher = more signal;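 also: z-score combines 667nm fluorescence intensity with signal-to-noise per printed compound spot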
# [6] = compound binding in COS7 lysate, probe aLAP1, primary screen, cell lysate, small-molecule microarray (AID 1124); settings: probe aLAP1, fluorescence, higher = more signal;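 also: lysate comes from COS7 cells expressing LAP1 and is applied at 0.3 µg/mL; score merges spot fluorescence near 667 nm with signal-to-noise over triplicate slides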
# Sam68 (KHDRBS1) = assay: Sam68 small-molecule binders, primary screen, biochemical, small-molecule microarray, 635 nm fluorescence (AID 1125); settings: small-molecule microarray binding, higher = more signal;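 also: score merges 667 nm channel intensity with signal to noise over triplicate slides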
# [7] = system: Chordin-like protein 2 (CHRDL2); assay: CHRDL2 small-molecule binders, primary screen, biochemical, small-molecule microarray, 635 nm fluorescence (AID 1126); settings: small-molecule microarray binding, fluorescence 635 nm; higher = more signal;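 also: printed compound slides probed with Chrdl2 protein at 4 µg/mL for 1 h at 4 C; score merges 667 nm emission intensity with signal to noise over three replicate slides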
# [8] = molecular target: Concanavalin-A (Canavalia ensiformis) (UniProt P02866); assay: ConA small-molecule binders, primary screen, artefact control for SMM control protein annotation, biochemical, small-molecule microarray, Alexa647 label, 635 nm (AID 1127); settings: ConA-A647 binding fluorescence, higher = more signal;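 also: z combines 667 nm emission intensity with signal-to-noise across three replicate slides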
# Sequence of Concanavalin-A (Canavalia ensiformis) (P02866 whole entry, looked up): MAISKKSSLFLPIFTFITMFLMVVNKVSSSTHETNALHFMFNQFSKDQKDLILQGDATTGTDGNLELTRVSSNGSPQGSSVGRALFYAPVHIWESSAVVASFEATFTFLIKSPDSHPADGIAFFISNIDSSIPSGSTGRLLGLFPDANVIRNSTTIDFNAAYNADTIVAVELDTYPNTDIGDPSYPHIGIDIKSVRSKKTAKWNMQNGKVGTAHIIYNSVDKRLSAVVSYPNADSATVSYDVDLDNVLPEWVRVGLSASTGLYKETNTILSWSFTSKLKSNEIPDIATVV
Compound,composite z-score (Albumin (Bos taurus)),composite Z-score [1],composite z-score [2],composite z-score [3],composite z-score [4],composite z-score [5],composite z-score [6],composite z-score (Sam68 (KHDRBS1)),composite z-score [7],composite z-score [8]
Cc1nc2cc(Br)ccc2c(=O)n1Cc1cccc(O)c1,0.417,0.0614 (inactive),-0.119,-0.12,0.218,1.28,1.09,0.968,1.04,0.799
C=C[C@@H](C)[C@@H](OC(=O)Nc1ccc(SC)cc1)c1ccc(OCCO)cc1,0.743,0.939 (inactive),0.221,-0.0814,0.715,1.07,0.248,0.87,-0.506,1.1
CO[C@H]1O[C@H](CO)[C@@H](OC(=O)Nc2ccc(C#N)cc2)[C@@H]2OC(=O)[C@H](Cc3cccc(Br)c3)C/C=C/C[C@@H](Cc3cccc(Br)c3)C(=O)O[C@@H]12,0.348,0.656 (inactive),0.0935,-0.0711,0.26,0.913,0.23,0.697,0.116,0.384
COC(=O)C(CC#Cc1ccc2c(c1)[C@]1(C(=O)N2)[C@H](c2ccc(OCCO)cc2)N2[C@H](c3ccccc3)[C@H](c3ccccc3)OC(=O)[C@H]2[C@@H]1C(=O)N1CCN(c2ncccn2)CC1)C(=O)OC,0.621,0.434 (inactive),0.176,0.0296,0.62,1.71,0.832,1.3,0.441,1.16
COC(=O)[C@@]1(Cc2ccc(F)cc2)[C@H]2c3cc(C(=O)N(C)C)n(Cc4ccc(O)c(OC)c4)c3C[C@H]2CN1C(=O)c1ccccc1,0.862,-0.136 (inactive),0.416,-0.127,0.659,1.08,-0.0606,0.607,-0.109,0.862
CCCCCCCCCCC(O)C1C=CC2C(=O)N(C)C(=O)C2N1Nc1cc(OC)c(OC)c(OC)c1 (stereo not given),0.869,0.776 (inactive),-0.125,-0.0521,0.0172,1.44,0.148,-0.383,-1.3,0.245
CCOC(=O)C1=CC[C@@H](c2ccccc2)N(S(=O)(=O)c2ccc(C)cc2)[C@H]1c1cccc(OC)c1,0.909,1.15 (inactive),0.199,0.137,0.422,0.899,0.0214,1.06,-0.0412,0.913
CN1C(=O)[C@@H]2[C@@H](CC(COc3ccccc3)=C([C@H](O)CCc3ccccc3)[C@@H]2CO)C1=O,-0.112,0.252 (inactive),-0.0343,-0.201,0.0456,-0.492,-0.525,0.0336,0.0213,-0.0217
CCOC(=O)C1=C[C@@H](c2ccccc2)N(S(=O)(=O)c2ccc(C)cc2)[C@H]1c1ccccc1,0.612,0.185 (inactive),0.0636,-0.022,0.0593,-0.136,0.326,0.582,0.512,0.759
O=C1O[C@H](c2ccccc2)[C@H](c2ccccc2)N2[C@H]1[C@@H](C(=O)N1CCCCCCC1)[C@]1(C(=O)Nc3ccc(C#CC4(O)CCCCCC4)cc31)[C@H]2c1ccc(O)cc1,-0.0339,5.24 (inactive),1.77,0.956,0.705,3.64,1.42,1.29,1.39,1.07
O=C1C2C=CC(C(O)c3cc(C(F)(F)F)cc(C(F)(F)F)c3)N(Nc3ccccc3F)C2C(=O)N1c1ccccc1 (stereo not given),1.01,-0.147 (inactive),0.114,-0.0005,0.752,2.86,1.06,1.01,-0.217,0.443
COc1cccc(/C=C(\C#N)C(=O)Nc2c(C)n(C)n(-c3ccccc3)c2=O)c1,0.998,-0.359 (inactive),-0.053,-0.0454,0.767,0.366,-0.0921,0.949,-0.194,1.14
CCCNC(=O)[C@@]1(Sc2ccc(C)cc2)CC(=O)N(C2CCCCC2)[C@@H]1c1ccc(CO)cc1I,0.207,0.73 (inactive),-0.147,-0.132,0.439,1.47,0.207,0.65,-0.501,0.298
O=C1C2C=CC(C(O)c3ccc(I)cc3)N(Nc3ccccc3)C2C(=O)N1c1ccccc1 (stereo not given),0.778,0.284 (inactive),0.273,0.11,0.738,2.87,0.635,1.34,-0.409,1.16
COc1ccc(C(O)C2C=CC3C(=O)N(c4ccccc4)C(=O)C3N2Nc2ccccc2F)cc1 (stereo not given),0.894,0.319 (inactive),0.154,0.12,0.399,1.69,1.14,1.2,-0.798,0.515
CCOC(=O)C[C@H]1[C@H](OC(=O)c2ccc(-c3ccccc3)cc2)[C@@H](NC(=O)Cc2ccc(OC)cc2)c2cc(OCCCO)ccc2N1C(=O)Cc1ccc(OC)cc1,0.793,-0.263 (inactive),-0.0647,-0.112,-0.0866,0.584,0.234,0.496,-0.565,-0.0542
COCCOC(=O)N1C(=O)[C@@]2(c3ccccc31)[C@H](c1ccccc1OCCO)N1[C@H](c3ccccc3)[C@H](c3ccccc3)OC(=O)[C@H]1[C@@H]2C(N)=O,0.856,1.26 (inactive),-0.0324,-0.181,0.565,2.36,1.01,1.3,0.651,1.18
